Measurements from PubChem BioAssay AID1851 (National Center for Advancing Translational Sciences (NCATS), 2009).
Hit rate of the full screen: of about 16,000 compounds, about 5,100 (32%) were called active. Not shown: some 25% with an inconclusive outcome. The list shows a part of the results. Unmarked numbers belong to inactive results. Calls come from the whole dose curve; as a rule, active = well fitted curve in the direction sought with a large enough effect; inconclusive = small, poorly fitted or top-dose-only effect, or effect the other way; inactive = no such curve, though single readings can be large or run the other way.

target: Cytochrome P450 3A4 (Homo sapiens) (UniProt P08684); test: Cytochrome panel assay with activity outcomes; details: recombinant CYP, pro-luciferin dealkylation, luminescence, p450-cyp3a4; series mostly up to 57.1 µM; activity, negative = inhibition: at the top concentration
% is set by controls: 0 for no effect and ±100 for the full control effect.

Sequence of Cytochrome P450 3A4 (Homo sapiens) (P08684 whole entry, looked up): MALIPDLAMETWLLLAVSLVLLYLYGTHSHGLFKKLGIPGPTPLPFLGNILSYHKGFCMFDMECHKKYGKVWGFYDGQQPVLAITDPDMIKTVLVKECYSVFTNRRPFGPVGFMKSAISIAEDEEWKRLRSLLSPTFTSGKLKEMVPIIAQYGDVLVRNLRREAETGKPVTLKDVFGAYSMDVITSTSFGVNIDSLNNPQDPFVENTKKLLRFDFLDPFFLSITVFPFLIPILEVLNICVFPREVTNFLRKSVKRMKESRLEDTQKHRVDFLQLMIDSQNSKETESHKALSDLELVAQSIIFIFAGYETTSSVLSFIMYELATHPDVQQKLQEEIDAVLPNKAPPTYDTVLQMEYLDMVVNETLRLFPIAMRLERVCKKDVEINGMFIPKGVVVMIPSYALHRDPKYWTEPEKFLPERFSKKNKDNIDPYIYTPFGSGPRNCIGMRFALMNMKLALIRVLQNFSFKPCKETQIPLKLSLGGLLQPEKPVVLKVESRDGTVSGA

SMILES | AC50 | activity, negative = inhibition
CO[C@H]1COC(=O)C/C=C\[C@H](C)[C@@H](NS(=O)(=O)c2ccc(C)cc2)COC(=O)CCC[C@@H]1C | 3.98 µM (active) | 
O=C(O)[C@@H]1Cc2c([nH]c3ccccc23)[C@@H](CCCCO)N1 |  | 1.47% [at 11.4 µM]
C=CCSc1ccsc1C(=O)O | inactive | 
C/C(CC/C(C)=N/O)=N/O |  | -10.6% [at 11.4 µM]
Cc1cc(C)c(NC(=O)NC(=O)c2ccc(F)cc2)c(C)n1 |  | -0.466% (inactive)
NCCCCCCNS(=O)(=O)c1cccc2ccccc12 | 6.31 µM (active) | 
CNc1cc(N2CCCCCC2)ccc1[N+](=O)[O-] |  | -20.1% [at 2.29 µM]
COc1ccccc1CNc1ccnc(-c2ccc3c(c2)OCO3)n1 | 1.58 µM (active) | 
CC(C)(C)c1ccc(OCC(=O)O)c(Cl)c1 |  | -2.41% [at 11.4 µM]
CC(C)CO/N=C1/[C@H]2O[C@@H]2[C@@H](O)[C@H]2[C@H]1CCn1c(=O)n(C)c(=O)n12 |  | -9.68% [at 11.4 µM]
CC(C)c1cc(CN(C)C)c(O)c(C(C)(C)C)c1 |  | -5.68% [at 11.4 µM]
O=C(O)C/C(=C\c1ccccc1)C(=O)O |  | -16.3% [at 11.4 µM] (inactive)
CC1CN(C(NC(=O)C(C)(C)C)C(Cl)(Cl)Cl)CC(C)O1 (centres undefined) |  | -27.5% (inactive)
CC(C)N=c1cc2n(-c3ccc(Cl)cc3)c3ccccc3nc-2cc1Nc1ccc(Cl)cc1 |  | -8.96% [at 25.6 µM]
Cc1cccc(C)c1NC(=O)Nc1ccc(S(N)(=O)=O)cc1 |  | -9.51% [at 11.4 µM]
CS(=O)(=O)Nc1cccc(-c2nc(NCc3ccccc3)c3ccccc3n2)c1 | 3.16 µM (active) | 
CC(=O)Nc1ccc(OC[C@@H](O)CNC(C)C)cc1 | inactive | 
Cc1ccc(NC(=O)Nc2ncccc2C)cc1 |  | -13.7% [at 2.29 µM]
Cc1cnc(CNc2ncnc3ccc(-c4ccc(N(C)C)cc4)cc23)cn1 | 10 µM (active) | 
CC(=O)N(/N=C/c1cccc(C)c1)c1nc(-c2ccc(Br)cc2)cs1 |  | -11.8% (inactive)
NCCCCCCCCCCN |  | 3.58% (inactive)
COCC(=O)Nc1c(I)c(C(=O)NC[C@@H](O)CO)c(I)c(C(=O)N(C)C[C@@H](O)CO)c1I |  | -14.3% [at 25.6 µM]

SMILES | AC50 | activity, negative = inhibition
COc1ccccc1-c1cncnc1NCCc1cnc[nH]1 | 0.398 µM (active) | 
CC1(C)CC(=O)C(C(c2cccc(O)c2O)C2C(=O)CC(C)(C)CC2=O)C(=O)C1 |  | -5.88% [at 11.4 µM] (inactive)
O=C(Oc1c(Br)cc(C(=S)N2CCOCC2)cc1Br)c1ccc(Cl)cc1 |  | -1.32% [at 2.29 µM]
CNNCc1ccc(C(=O)NC(C)C)cc1 |  | -12.2% [at 25.6 µM]
COc1ccc2c(c1)C(=O)N(c1ccccc1)C(=O)C2 | 2.24 µM (active) | 
COc1ccc(-n2c(=O)cnc3cnc(Oc4cccc(Cl)c4)nc32)cc1 | 10 µM (active) | 
CN(Cc1ccco1)c1nc(-c2cccc(C#N)c2)nc2ccccc12 | 12.6 µM (active) | 
CCNC(=S)N1CCC(NC(=O)C2CCCCC2)CC1 | 14.1 µM (active) | 
O=C(c1cc(Br)ccc1O)c1cc(Br)ccc1O |  | -18.8% [at 11.4 µM]
Cc1cccc(NC(=O)C2CCN(S(=O)(=O)c3cccc4nsnc34)CC2)n1 |  | -13.5% (inactive)
Cc1ccc(C)c(Cn2c(C(=O)OC(C)C)cc3c2ccn3C)c1 | 7.94 µM (active) | 
CO[C@@H]1COC(=O)[C@H](C)NC(=O)C/C=C\[C@@H](C)[C@@H](NS(=O)(=O)c2ccc(C)cc2)COC(=O)C/C=C\[C@@H]1C |  | 5.93% [at 11.4 µM]
Cc1nc(N/N=C/c2ccccc2)nc(N(C)c2ccccc2)c1[N+](=O)[O-] | 7.08 µM (active) | 
CC(=O)N1CCC[C@@]2(CCN(c3ncccn3)C2)C1 |  | -5.73% (inactive)
O[C@H](CN1CCN(c2cccc(Cl)c2)CC1)C(c1ccccc1)c1ccccc1 |  | -19.9% (inactive)
CCCc1cc(=O)oc2cc(OCC(=O)N3CCc4ccccc43)ccc12 | 8.91 µM (active) | 
COC(=O)[C@@H]1CC[C@H](C)[C@@H](c2ccc(C)cc2)N1C(=O)c1ccc(/C=N\O[C@@H]2O[C@H](COC(C)=O)[C@H](OC(C)=O)[C@H](OC(C)=O)[C@H]2OC(C)=O)cc1 |  | -14.4% [at 11.4 µM]
O=S(=O)(O)c1cc(N=Nc2cccc3ccccc23)c(O)c2ncccc12 |  | -5.6% [at 11.4 µM]
Cc1cccc(-n2cnc(C(=O)NC3CCCCCC3)c2)n1 | 14.1 µM (active) | 
COc1cccc(-c2csc(N3CCN(C(=S)Nc4ccccc4)CC3)n2)c1 | 8.91 µM (active) | 
CCn1c(SCC(=O)N/N=C/C=C\c2ccccc2[N+](=O)[O-])nnc1-c1ccccc1 | 12.6 µM (active) | 
COC(=O)c1ccccc1NC(=O)C1CCN(C(=O)c2ccc(OC)cc2)CC1 | 6.31 µM (active) | 
